High-throughput results deposited in PubChem by National Center for Advancing Translational Sciences (NCATS).
VACV Venus inh: vaccinia inhibition (Venus reporter) | Vaccinia virus Venus reporter expression, fluorescence | Potency, µM (highest dose often 36.5 µM), hits mostly inhibitors | 330,000 compounds, 0.46% hits | AID 720580; calls by dose curve; tested in A549 cells; further: nearly all actives have a fitted effect of over 30% in size
HCV inhibitor: HCV inhibition; Huh7.5.1 HCVcc-Cre infection, luciferase reporter, 44 h; Potency, µM (top dose mostly 41.8 µM), usual class: inhibitors; 340,000 compounds, 3.4% hits
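Whole-lifecycle infectious HCVcc-Cre system; cells 1,000/well, compound then virus (~0.5 moi) added 4 h after plating, 44 h culture. Luciferase read 15 sec following 15 min substrate incubation, room temp.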
HCMV antiviral: blocks human cytomegalovirus replication; HFF cells, HCMV-luciferase reporter, 72 h; active compounds read low; activity change, negative = inhibition, % at 57.5 µM; 410,000 compounds, 4.5% hits; in the data active means activity change below about -60%; inconclusive means no clear call, values can overlap the other calls; inactive means above about -39%
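Luciferase read-out from HCMV-luciferase-infected HFFs (MOI 1 PFU/cell) 72 h post infection at 37C; compounds added after 16 h cell attachment; activity normalized between buffer-only basal and Salinomycin (10uM) inhibitor controls.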
Vaccinia mCherry: vaccinia inhibition (mCherry reporter) | Vaccinia virus mCherry reporter infection, fluorescence | Potency, µM (titrated, usually from 36.5 µM), hits mostly inhibitors | 310,000 compounds, 0.63% hits | AID 720579; calls by dose curve; tested in A549 cells; further: nearly all actives have a fitted effect of over 35% in size
FMDV antiviral: foot and mouth disease virus antiviral activity. FMDV antiviral cell-based qHTS. Potency, µM (top dose mostly 57.9 µM), hits mostly inhibitors. 410,000 compounds, 1.2% hits; calls by dose curve; tested in HEK293T cells; further: read-out not given here; nearly all actives have a fitted effect of over 45% in size
Sm TGR inh: blocks Schistosoma mansoni thioredoxin glutathione reductase; purified TGR, DTNB reduction, TNB absorbance 405 nm; Potency, µM (highest dose often 114 µM), most hits filed as inhibitors; 360,000 compounds, 3% hits; further: nearly all actives have a fitted effect of over 60% in size
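First, TGR (20 nM dispensed) and NADPH were mixed with compound. Second, a 15 min room-temperature incubation followed. Third, further NADPH and then DTNB were added to start the reaction. Finally, TNB absorbance was monitored kinetically.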
Each line names hits and unclear results; the compound was inactive in the other large screens. Only some compounds are listed: those with a hit (about 9.3% of all), similar ones and a draw of the others. Unless noted, the call rests on the fitted dose curve; in most records, active means well fitted curve in the direction sought with a large enough effect; inconclusive means small, poorly fitted or top-dose-only effect, or another doubt; inactive means no such curve, though single readings can be large; an effect the other way counts as inactive or inconclusive.

Cc1cccc(-c2nc(CS(=O)CC(=O)NCc3ccco3)c(C)o2)c1 (stereo not given)	Sm TGR inh inconclusive
O=C(CC1C(=O)NCCN1Cc1cccc(C(F)(F)F)c1)NC1CCCCCC1 (stereo not given)	Sm TGR inh 22µM (no result: HCMV antiviral)
CC(C)CCNC(=O)C(c1ccco1)N(Cc1ccccc1)C(=O)c1snc(C(N)=O)c1N (stereo not given)	none (no result: HCV inhibitor)
CN1CCN(c2ccc(NC(=O)c3ccco3)cc2Cl)CC1	none (no result: VACV Venus inh, Vaccinia mCherry)
Cc1cccc2ccccc12	none (no result: VACV Venus inh, HCV inhibitor, Vaccinia mCherry, FMDV antiviral, Sm TGR inh)
O=C(Nc1ccc2oc(-c3ccncc3)nc2c1)c1ccco1	Sm TGR inh 35µM
CCOC(=O)C1=C(N)Oc2cc(C)n(C)c(=O)c2C1c1ccncc1 (stereo not given)	none
COc1ccc(C(C(=O)NC2CCCC2)N(C(=O)c2snc(C(N)=O)c2N)c2ccccc2OC)cc1OC (stereo not given)	none
Cc1ccn2c(NC3CCCC3)c(-c3cccs3)nc2c1	Vaccinia mCherry inconclusive, Sm TGR inh 20µM
CCOc1ccc2ccccc2c1C(=O)N1CCN(c2ccccc2)CC1	HCV inhibitor inconclusive (no result: VACV Venus inh, Vaccinia mCherry)
COc1ccc(C=C2C(=O)c3ccccc3C2=O)cc1O	none
Cc1nn(C)c(C)c1CN(C)C(=O)c1cnn2c1NC(c1ccccc1)CC2C(F)(F)F (stereo not given)	none
CSc1ccc(CCNC(=O)c2cc3cc(S(=O)(=O)N4CCCCC4)ccc3n2C)cc1	HCMV antiviral -67, FMDV antiviral inconclusive (no result: HCV inhibitor)
CN1C(=O)N(c2ccc(Cl)cc2)C(C)(O)CC1(C)C (stereo not given)	none
O=C1C=CCC(/C=C/c2ccccc2)O1 (stereo not given)	VACV Venus inh 0.89µM, HCMV antiviral inconclusive, Vaccinia mCherry inconclusive, FMDV antiviral inconclusive
O=C(CN1CCN(C(=O)c2ccc(-c3nc4ccccc4s3)o2)CC1)Nc1ccccc1Cl	HCV inhibitor 11µM
CCOC(=O)N1CCC(NS(=O)(=O)c2ccc(C)cc2)CC1	HCMV antiviral inconclusive
CCc1nnc(NC(=O)CSc2sc3c(O)cc(=O)[nH]c3c2C#N)s1	Sm TGR inh 35µM
CCCCNC(=O)c1nc2cc(C)c(C)cc2nc1-c1cccc(C(F)(F)F)c1	HCMV antiviral -93.8 (no result: VACV Venus inh, HCV inhibitor, Vaccinia mCherry, FMDV antiviral, Sm TGR inh)
Cc1ccc(F)cc1NC(=O)c1ccc(Cn2nc(N3CCN(c4ccccc4)CC3)ccc2=O)o1	VACV Venus inh inconclusive, HCMV antiviral -73, Vaccinia mCherry inconclusive, FMDV antiviral 35µM (no result: HCV inhibitor)
C#CCOCCOCCOCCNc1nc(N2CCN(C(=O)[C@H]([C@@H](C)CC)n3cc([C@@H](N)CC(C)C)nn3)CC2)nc(N2CCN(C(=O)[C@H](Cc3ccc(O)cc3)n3cc([C@@H](N)CC(C)C)nn3)CC2)n1	none
COc1ccc(CNCc2c(C(=O)O)c(C)n(Cc3ccc(Cl)cc3)c2C)c(OC)c1	none (no result: HCV inhibitor)
O=S(=O)(c1ccc(Br)s1)N1CCN(c2ccc(F)cc2)CC1	Sm TGR inh 25µM
O=C(NCc1ccccc1)C(c1ccncc1)N(C(=O)c1ccccn1)c1ccccc1 (stereo not given)	none
O=C1c2ccccc2/C(=C\c2ccc3[nH]ccc3c2)N1c1ccccc1	HCV inhibitor inconclusive, HCMV antiviral -66.5, Vaccinia mCherry inconclusive (no result: Sm TGR inh)
CCn1cc(/C=C(\NC(=O)c2cc(OC)c(OC)c(OC)c2)C(=O)NCCCn2ccnc2)c2ccccc21	HCMV antiviral -104 (no result: HCV inhibitor)
COc1ccccc1C1(O)CCN(CC(=O)Nc2nc(-c3ccccc3)cs2)CC1	HCV inhibitor 10µM, FMDV antiviral 25µM
O=c1c2ccccc2nc(-c2ccccc2)n1-c1cccnc1	none (no result: VACV Venus inh, Vaccinia mCherry)
O=C(Nc1ccc2oc(-c3ccncc3)nc2c1)c1ccc(F)cc1	HCV inhibitor 22µM, HCMV antiviral inconclusive
Cc1ccc(NC(=O)CSc2ncnc3ccccc23)cc1S(=O)(=O)N1CCCCCC1	VACV Venus inh inconclusive, HCV inhibitor inconclusive, Vaccinia mCherry inconclusive, FMDV antiviral 8.9µM
COc1ccc(Cl)cc1C(=O)NCCS(=O)(=O)N1CCN(c2ccccc2OC)CC1	Vaccinia mCherry inconclusive, FMDV antiviral 8.9µM (no result: HCV inhibitor)
COc1cccc(C(=O)Nc2ccc(S(=O)(=O)N3CCN(C)CC3)cc2)c1	none
